These results are taken from PubChem BioAssay.

Each structure is given as a SMILES string.

For the experiment, the system named is PRMT1 (protein arginine N-methyltransferase 1). The experiment is described as follows: PRMT1 binders on small-molecule microarrays, primary screen, biochemical, small-molecule microarray, 635 nm fluorescence (AID 1088). The following applies: small-molecule microarray binding, higher = more signal.
Turning to `COc1ccc(COC(=O)NN=C2C[C@@H](O)[C@@H](O)[C@@H]3[C@@H]4C(=O)N(c5ccc(F)cc5F)C(=O)[C@@H]4CC[C@H]23)cc1`, the composite z-score came out at 0.0093. For `COc1ccc(O[C@H]2C=C[C@@H](c3ccccc3)O[C@@H]2COC(=O)CCC(C)=NOC[C@@H](O)[C@H]2O[C@@H]3OC(C)(C)O[C@@H]3[C@H]2O)cc1`, the composite z-score was 1.34. Compound `CO[C@H]1COC(=O)CC=C[C@H](C)[C@@H](OC)COC(=O)[C@H](C)COC(=O)CC=C[C@@H]1C` yielded a composite z-score of 0.765. `CCOC(=O)C1=NO[C@]2(C=C(Br)C3(OCCCO3)[C@H]3O[C@H]32)C1` displayed a composite z-score of -0.365.

Take `Cc1cc2c(nc1C)CCCCN2CC(C)ON=C1[C@H]2CCn3c(=O)n(-c4ccccc4)c(=O)n3[C@H]2[C@H](O)[C@@H]2O[C@H]12` (stereo not given in full): the composite z-score was determined as 0.208. The compound `COc1ccc(O[C@H]2C=C[C@@H](c3ccccc3)O[C@@H]2COC(=O)CCC(C)=NO[C@@H]2O[C@H](COC(C)=O)[C@@H](OC(C)=O)[C@H](OC(C)=O)[C@H]2OC(C)=O)cc1` gave a composite z-score of 1.44.

Turning to `Cc1cc2c(c(=O)o1)[C@@H](O)[C@H]1O[C@H]1C2=O`, the composite z-score came out at 0.798. Regarding `CCOC(=O)CCN1C(=O)[C@H]2[C@H]3[C@H](O)[C@H](O)CC(=NNC(=O)OCc4ccccc4)[C@@H]3CC[C@H]2C1=O`, the composite z-score is 1.05. The same measure for `O=C1[C@H]2[C@H]3[C@H](O)[C@H](O)CC(=NOC[C@@H](O)COCc4ccco4)[C@@H]3CC[C@H]2C(=O)N1C[C@@H]1CCCO1`: 1.37; for `CC(C)CON=C1C[C@@H](O)[C@@H](O)[C@@H]2[C@@H]3C(=O)N(C[C@@H]4CCCO4)C(=O)[C@@H]3CC[C@@H]12`: 0.242.
